Growth data for 14 molecules are collected here from PubChem BioAssay (NCI).

Test systems include NCI-H23 lung; NCI-H226 lung; NCI-H322M lung; HOP-62 NSCLC; NCI-H460 lung; HOP-92 NSCLC; NCI-H522 lung; A549/ATCC NSCLC; 786-0 renal; COLO 205 colon.
What all share (test): NCI-60 one-dose screen, 48 h (100 = growth as untreated, 0 = no growth, -100 = all killed)
Common to all, as to settings: 10 µM unless noted

Molecules are shown by their SMILES. About 83,000 compounds went through this panel and 20% of them were active in at least one assay; those are over-represented in the sample as a whole.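 Percent growth is the endpoint: 0 to 100 indicates growth inhibition (40 means 60% inhibition), 0 means no net growth, and negative values indicate cell death.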 Values without a mark were called inactive. Activity calls are given as the source filed them. How the source made its calls: active means growth percent below 10; inactive means the rest.

For the molecule `COc1ccc(NC2=C(I)C(=O)c3ncccc3C2=O)cc1`, the growth was -43.7% (active) in the assay on NCI-H23 lung; 82.2% in the assay with NCI-H226 lung; 17.4% in the assay with NCI-H322M lung; -62% (active) in the assay on HOP-62 NSCLC; -57.2% (active) in the assay with NCI-H460 lung; 75.3% in the assay on HOP-92 NSCLC. Moreover, the growth in the assay with NCI-H522 lung was -69.4% (active); in the assay with A549/ATCC NSCLC it was 0.0675% (active); in the assay on 786-0 renal, 11.3%; with COLO 205 colon, -53.7% (active).
With `CC(C)(Sc1cc(C(C)(C)C)c(OC(=O)CCCC(=O)O)c(C(C)(C)C)c1)Sc1cc(C(C)(C)C)c(OC(=O)CCCC(=O)O)c(C(C)(C)C)c1`, the growth in the assay with NCI-H23 lung was 29.5%; in the assay on NCI-H226 lung, 64.8%; in the assay on NCI-H322M lung, 49.5%; in the assay on HOP-62 NSCLC it was 38%; in the assay on NCI-H460 lung, 9.34% (active); in the assay with HOP-92 NSCLC it was 73%. Also, the growth with NCI-H522 lung was 37.8%; in the assay on A549/ATCC NSCLC, 21.4%; in the assay with 786-0 renal, 49.7%; in the assay on COLO 205 colon, 58.4%.
`C#CCOc1ccc2ncnc(Nc3ccc(NC(=O)C=C)cc3)c2c1`: the growth is 2.09% (active) in the assay on NCI-H23 lung; 97.7% in the assay on NCI-H226 lung; 69.5% in the assay on NCI-H322M lung; 78.5% in the assay on HOP-62 NSCLC; 24.1% with NCI-H460 lung; -36.8% (active) with HOP-92 NSCLC. For the same molecule, the growth in the assay with NCI-H522 lung was -75.7% (active); in the assay with A549/ATCC NSCLC, 80%; with 786-0 renal, -37.7% (active); with COLO 205 colon, -57.6% (active).
As for `COC(=O)CC[C@H](C)[C@H]1CC[C@H]2[C@@H]3CC[C@@H]4CC5(CC[C@]4(C)[C@H]3CC(=O)[C@]12C)Nc1ccccc1NC5=NC(C)(C)C` (stereo not given in full), the growth in the assay with NCI-H23 lung was 72.8%; in the assay on NCI-H226 lung, 65.4%; with NCI-H322M lung it was 95.6%; in the assay on HOP-62 NSCLC it was 84.3%; in the assay with NCI-H460 lung it was 85.5%; with HOP-92 NSCLC it was -2.12% (active). Moreover, the growth in the assay with NCI-H522 lung was 75.8%; in the assay on A549/ATCC NSCLC, 82.3%; in the assay on 786-0 renal, 81.1%; with COLO 205 colon, 66.4%.
As to `Oc1c(Br)cc(Br)c2ccc(Cn3cc(-c4ccccc4C(F)(F)F)nn3)nc12`, the growth in the assay with NCI-H23 lung is 106%; in the assay with NCI-H226 lung it was 98.6%; in the assay on NCI-H322M lung it was 104%; with HOP-62 NSCLC it was 103%; with NCI-H460 lung, 101%; in the assay with HOP-92 NSCLC, 88.8%. Further, the growth in the assay with NCI-H522 lung was 24.6%; in the assay on A549/ATCC NSCLC, 99.6%; with 786-0 renal, 105%; in the assay on COLO 205 colon, 95.7%.
Take `Cc1cc(C(=O)Nc2ncc(Cc3cccc(C(F)(F)F)c3)s2)c2ccccc2n1`: the growth was 51.6% in the assay on NCI-H23 lung; 54.4% with NCI-H226 lung; 59.3% in the assay with NCI-H322M lung; 31.8% in the assay on HOP-62 NSCLC; 11.3% in the assay on NCI-H460 lung; 28% with HOP-92 NSCLC. The growth is 10.3% in the assay with NCI-H522 lung, 24.7% in the assay on A549/ATCC NSCLC, 38% in the assay on 786-0 renal and 19.2% in the assay on COLO 205 colon.
For the molecule `COc1cc(-c2cncn2-c2ccc(-c3nc4ccc(F)cc4s3)cc2)ccc1F`, the growth is 71% in the assay on NCI-H23 lung; 85.2% in the assay with NCI-H226 lung; 103% in the assay with NCI-H322M lung; 102% in the assay with HOP-62 NSCLC; 35.4% in the assay with NCI-H460 lung; 94.3% in the assay on HOP-92 NSCLC. For the same molecule, the growth with NCI-H522 lung was 55.9%; in the assay on A549/ATCC NSCLC it was 69.1%; in the assay on 786-0 renal, 90.8%; with COLO 205 colon, 82.7%.
In the case of `COc1ccc(C2=Nc3c(N)nc(N)nc3NC(c3cccc(Nc4ccnc5cc(C(F)(F)F)ccc45)c3)C2)cc1` (stereo not given), the growth in the assay with NCI-H23 lung is 85.8%; in the assay on NCI-H226 lung it was 97.2%; in the assay on NCI-H322M lung it was 99.6%; in the assay with HOP-62 NSCLC, 67.8%; in the assay on NCI-H460 lung, 59.3%; in the assay with HOP-92 NSCLC, 57.3%. In addition, the growth in the assay with NCI-H522 lung was 44.9%; in the assay on A549/ATCC NSCLC it was 63.1%; in the assay on 786-0 renal, 73%; in the assay with COLO 205 colon it was 57.7%.
For the molecule `CS(=O)(=O)c1ccc(-c2cnn3ccc(-c4cccc(S(=O)(=O)C5CC5)c4)nc23)cc1`, the growth in the assay on NCI-H23 lung was 56.8%; in the assay on NCI-H226 lung it was 60.5%; in the assay on NCI-H322M lung it was 57.9%; in the assay on HOP-62 NSCLC, 48.7%; with NCI-H460 lung it was 43.7%; in the assay with HOP-92 NSCLC, 41.9%. In addition, the growth in the assay with NCI-H522 lung is 31.5%; in the assay with A549/ATCC NSCLC it was 45%; in the assay on 786-0 renal, 61.3%; in the assay with COLO 205 colon, 64.3%.
With `O=C1/C(=C/c2cn(-c3ccccc3)nc2-c2ccccc2)SC(=S)N1C1CCCCC1`, the growth in the assay with NCI-H23 lung was 96.1%; in the assay with NCI-H226 lung, 92%; in the assay on NCI-H322M lung, 105%; with HOP-62 NSCLC, 101%; in the assay with NCI-H460 lung it was 103%; in the assay on HOP-92 NSCLC, 46.9%. The growth in the assay with NCI-H522 lung was 91.5%; with A549/ATCC NSCLC it was 103%; in the assay on 786-0 renal, 106%; with COLO 205 colon it was 117%.
For `CCN1CCN(C(=O)[C@]23CCC(C)(C)C[C@@H]2C2=CC[C@@H]4[C@@]5(C)CCC(=O)C(C)(C)[C@@H]5CC[C@@]4(C)[C@]2(C)CC3)CC1`, the growth in the assay on NCI-H23 lung is 64.9%; in the assay on NCI-H226 lung it was 71%; with NCI-H322M lung, 81.2%; with HOP-62 NSCLC it was 78.8%; with NCI-H460 lung, 25.5%; in the assay on HOP-92 NSCLC, 44.9%. In addition, the growth in the assay on NCI-H522 lung was 44.7%; in the assay with A549/ATCC NSCLC, 46.1%; in the assay with 786-0 renal, 50.5%; with COLO 205 colon it was 44.2%.
As to `C=C1C(=O)O[C@H]2[C@H]1CC/C(COC(=O)c1cc3ccccc3s1)=C\CC[C@@]1(C)O[C@@H]21`, the growth in the assay on NCI-H23 lung was -46.4% (active); in the assay on NCI-H226 lung, -51.1% (active); with NCI-H322M lung it was -25.8% (active); with HOP-62 NSCLC, -61.6% (active); with NCI-H460 lung, -57.3% (active); in the assay with HOP-92 NSCLC it was -74.4% (active). In addition, the growth was -70.1% (active) with NCI-H522 lung, -51.1% (active) with A549/ATCC NSCLC, -83.4% (active) in the assay with 786-0 renal and -71.3% (active) in the assay with COLO 205 colon.
For the molecule `CCOC(=O)C#Cc1c(C(=O)OCC)nnn1Cc1ccc([N+](=O)[O-])cc1`, the growth in the assay with NCI-H23 lung is 86.2%; in the assay on NCI-H226 lung, 70.4%; in the assay with NCI-H322M lung, 100%; in the assay with HOP-62 NSCLC, 113%; in the assay with NCI-H460 lung, 98.7%; in the assay with HOP-92 NSCLC, 40.6%. Besides, the growth in the assay with NCI-H522 lung is -33.4% (active); with A549/ATCC NSCLC it was 96.1%; in the assay with 786-0 renal it was 65.6%; in the assay with COLO 205 colon, -22.2% (active).
As to `CCN(C)S(=O)(=O)Nc1cccc(Nc2ncnc3cc(NC(=O)CCl)ccc23)c1Cl`, the growth in the assay with NCI-H23 lung is -27.1% (active); in the assay with NCI-H226 lung, 6.77% (active); in the assay with NCI-H322M lung, 73.9%; with HOP-62 NSCLC, -50.1% (active); with NCI-H460 lung it was -22.5% (active); in the assay with HOP-92 NSCLC, 24.6%. In addition, the growth is -70.6% (active) in the assay on NCI-H522 lung, 18.5% with A549/ATCC NSCLC, -82.8% (active) with 786-0 renal and -33.9% (active) in the assay on COLO 205 colon.
